Source: PubChem (Broad Institute)
This excerpt belongs to a sample that is enriched for hits.
miR-122 inh: miR-122 suppressors via Renilla sensor increase, primary screen, cell-based, Huh7 psiCHECK-miR122, Renilla luciferase, single point | 340,000 compounds, 0.14% hits | 48 h | activation, % at 12.5 µM | AID 623901, 2012;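 active means mean activation of 30% or more, with every replicate also reaching 30%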;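 further: higher luciferase signal means stronger suppression of miR-122 activity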
A number is an active result.

What do the screens show for `C[C@H](CO)N1C[C@H](C)[C@@H](CN(C)Cc2ccc(-c3ccccc3)cc2)Oc2ccc(NC(=O)Cc3ccccc3)cc2CC1=O`?
miR-122 inh: 34.8

How did C[C@H](CO)N1C[C@H](C)[C@@H](CN(C)Cc2ccc(C(F)(F)F)cc2)Oc2c(NC(=O)c3nc4ccccc4s3)cccc2C1=O do in these assays?
miR-122 inh: inactive

What do the screens show for `C[C@@H]1CN([C@@H](C)CO)S(=O)(=O)c2ccc(-c3ccncc3)cc2O[C@H]1CN(C)C(=O)Nc1ccc(F)cc1`?
miR-122 inh: inactive

Results for COCC#Cc1ccc2c(c1)O[C@H](CN(C)C(=O)C1CCCCC1)[C@H](C)CN([C@@H](C)CO)S2(=O)=O ?
miR-122 inh: inactive

What do the screens show for `O=C(COc1ccc(/C=N/NS(=O)(=O)c2ccccc2)cc1)Nc1ccc(F)cc1`?
miR-122 inh: 36

How did C[C@H]1CN([C@@H](C)CO)S(=O)(=O)c2ccc(Br)cc2O[C@H]1CN(C)CC1CCOCC1 do in these assays?
miR-122 inh: inactive

What do the screens show for `C[C@H]1CN([C@@H](C)CO)C(=O)c2cccc(NC(=O)C3CCCCC3)c2O[C@@H]1CN(C)Cc1ccc(C(F)(F)F)cc1`?
miR-122 inh: inactive

Results for CCCC(=O)Nc1ccc2c(c1)OC[C@H](C)N(C)C[C@@H](C)[C@@H](OC)CN(C)C2=O ?
miR-122 inh: inactive

Results for CN(Cc1ccccc1)S(=O)(=O)c1ccc(NC(=S)NC(=O)C2CCCC2)cc1 ?
miR-122 inh: inactive

How did CCCN(C)C[C@@H]1Oc2ncc(C#Cc3ccc(F)cc3)cc2C(=O)N([C@H](C)CO)C[C@@H]1C do in these assays?
miR-122 inh: inactive

Results for CO[C@H]1CN(C)C(=O)c2cc(NC(=O)NC(C)C)ccc2OC[C@@H](C)N(C(=O)NC(C)C)C[C@H]1C ?
miR-122 inh: inactive

How did C[C@H]1CN([C@@H](C)CO)S(=O)(=O)c2ccc(C#CC3CC3)cc2O[C@@H]1CN(C)Cc1ccccn1 do in these assays?
miR-122 inh: inactive

What do the screens show for `CCCC#Cc1cnc2c(c1)C(=O)N([C@@H](C)CO)C[C@H](C)[C@@H](CN(C)C(=O)C1CC1)O2`?
miR-122 inh: inactive

Results for CCC(=O)N(C)C[C@@H]1Oc2cc(C#C[C@@H](C)O)ccc2S(=O)(=O)N([C@@H](C)CO)C[C@H]1C ?
miR-122 inh: inactive

What do the screens show for `Cc1ccc(S(=O)(=O)Nc2ccc3c(c2)C(=O)N([C@@H](C)CO)C[C@H](C)[C@H](CN(C)C(=O)Nc2ccc(F)cc2)OCCCC[C@@H](C)O3)cc1`?
miR-122 inh: inactive

Results for COCC#Cc1cnc2c(c1)C(=O)N([C@@H](C)CO)C[C@H](C)[C@@H](CN(C)C(=O)Nc1c(C)noc1C)O2 ?
miR-122 inh: inactive

How did CCC(=O)N(C)C[C@H]1Oc2ncc(C#CC3(O)CCCC3)cc2C(=O)N([C@@H](C)CO)C[C@H]1C do in these assays?
miR-122 inh: inactive

Results for CC(=O)N(C)C[C@H]1Oc2cc(/C=C/c3ccccc3)ccc2S(=O)(=O)N([C@H](C)CO)C[C@@H]1C ?
miR-122 inh: inactive

What do the screens show for `CCCNC(=O)N(C)C[C@H]1Oc2cc(C#Cc3cccc(F)c3)ccc2S(=O)(=O)N([C@@H](C)CO)C[C@H]1C`?
miR-122 inh: inactive

What do the screens show for `CO[C@@H]1CN(C)C(=O)c2cc(NC(=O)NC(C)C)ccc2OC[C@H](C)N(C(=O)NC(C)C)C[C@H]1C`?
miR-122 inh: inactive

How did C/C=C/c1ccc2c(c1)O[C@@H](CN(C)S(C)(=O)=O)[C@H](C)CN([C@@H](C)CO)S2(=O)=O do in these assays?
miR-122 inh: inactive

How did C[C@H](CO)N1C[C@H](C)[C@H](CN(C)Cc2ccccc2)Oc2ncc(-c3cccc(C#N)c3)cc2C1=O do in these assays?
miR-122 inh: inactive

How did C[C@@H]1CN([C@@H](C)CO)C(=O)c2cc(-c3cncnc3)cnc2O[C@@H]1CN(C)Cc1ccc(F)cc1 do in these assays?
miR-122 inh: inactive

Results for CCN(CC)S(=O)(=O)c1cc(C(=O)N(C)CC(=O)Nc2ccc(Cl)cc2)ccc1Cl ?
miR-122 inh: inactive

How did C[C@H]1CN([C@@H](C)CO)C(=O)c2cc(/C=C/c3ccccc3)cnc2O[C@H]1CN(C)Cc1ccccc1F do in these assays?
miR-122 inh: inactive

How did C[C@@H]1CN([C@@H](C)CO)C(=O)c2cc(-c3ccccc3F)cnc2O[C@H]1CN(C)C(=O)NC1CCCCC1 do in these assays?
miR-122 inh: inactive

Results for CCCC#Cc1cnc2c(c1)C(=O)N([C@@H](C)CO)C[C@H](C)[C@H](CN(C)Cc1cccnc1)O2 ?
miR-122 inh: inactive

How did C[C@H](CO)N1C[C@H](C)[C@H](CN(C)Cc2ccc(C(=O)Nc3ccccc3N)cc2)Oc2ccc(NC(=O)Nc3ccc(F)cc3)cc2CC1=O do in these assays?
miR-122 inh: inactive

How did COc1cccc(NC(=O)N(C)C[C@H]2Oc3ncc(C#Cc4cccnc4)cc3C(=O)N([C@H](C)CO)C[C@@H]2C)c1 do in these assays?
miR-122 inh: inactive

What do the screens show for `CO[C@H]1CN(C)C(=O)c2ccc(NC(=O)Nc3ccc(Cl)cc3)cc2OC[C@@H](C)N(C)C[C@@H]1C`?
miR-122 inh: inactive

How did COc1cccc(NC(=O)N(C)C[C@@H]2Oc3ncc(C#Cc4ccncc4)cc3C(=O)N([C@@H](C)CO)C[C@H]2C)c1 do in these assays?
miR-122 inh: 33

How did C[C@H](O)C#Cc1ccc2c(c1)O[C@H](CN(C)CC1CCOCC1)[C@@H](C)CN([C@H](C)CO)S2(=O)=O do in these assays?
miR-122 inh: inactive

What do the screens show for `CCC(=O)Nc1ccc2c(c1)OC[C@@H](C)N(C(=O)c1ccccc1F)C[C@H](C)[C@H](OC)CN(C)C2=O`?
miR-122 inh: inactive

How did CCCC#Cc1cnc2c(c1)C(=O)N([C@@H](C)CO)C[C@@H](C)[C@H](CN(C)C(=O)C1CC1)O2 do in these assays?
miR-122 inh: inactive

What do the screens show for `C[C@@H]1CN([C@H](C)CO)S(=O)(=O)c2ccc(-c3cncnc3)cc2O[C@H]1CN(C)C(=O)Cc1cccnc1`?
miR-122 inh: inactive

Results for COCC#Cc1ccc2c(c1)O[C@@H](CN(C)Cc1cncnc1)[C@H](C)CN([C@@H](C)CO)S2(=O)=O ?
miR-122 inh: inactive

Results for OC(CNCCC1C=Nc2ccccc21)Cn1c2ccc(Cl)cc2c2cc(Cl)ccc21 (stereo not drawn) ?
miR-122 inh: 55

Results for CC(C(=O)OCC(=O)Nc1ncc(Cl)cc1Cl)N1C(=O)c2ccccc2C1=O (stereo not drawn) ?
miR-122 inh: 36

What do the screens show for `C[C@H](CO)N1C[C@H](C)[C@H](CN(C)C(=O)Nc2ccc3c(c2)OCO3)Oc2ncc(-c3cccc(C(F)(F)F)c3)cc2C1=O`?
miR-122 inh: 33

What do the screens show for `CCCNC(=O)N(C)C[C@@H]1Oc2cc(C#Cc3cccc(F)c3)ccc2S(=O)(=O)N([C@H](C)CO)C[C@H]1C`?
miR-122 inh: inactive

How did CC(C)CC#Cc1ccc2c(c1)O[C@H](CN(C)C(=O)NC1CCCC1)[C@@H](C)CN([C@H](C)CO)S2(=O)=O do in these assays?
miR-122 inh: inactive

What do the screens show for `C[C@H](CO)N1C[C@H](C)[C@H](CN(C)C(=O)c2cccc(F)c2)Oc2ncc(-c3cccc(F)c3)cc2C1=O`?
miR-122 inh: inactive

What do the screens show for `C[C@H](CO)N1C[C@H](C)[C@@H](CN(C)C(=O)Nc2ccccc2F)Oc2ncc(-c3cccc(F)c3)cc2C1=O`?
miR-122 inh: inactive

How did Cc1ccc(NC(=O)CN(C)C(=O)Cn2ncc(Cl)c(Cl)c2=O)cc1 do in these assays?
miR-122 inh: 71

Results for C[C@@H]1CN([C@@H](C)CO)C(=O)c2cc(-c3cccc(C(=O)N(C)C)c3)cnc2O[C@@H]1CN(C)S(=O)(=O)c1ccc(F)cc1 ?
miR-122 inh: inactive

Results for O=[N+]([O-])c1ccc(/C=N/n2cnc3ccccc32)s1 ?
miR-122 inh: 48
